Source: PubChem (National Center for Advancing Translational Sciences (NCATS))
Only some compounds are listed: those with a hit (about 12% of all), similar ones and a draw of the others.
JMJD2A Tudor inh: qHTS Assay for Inhibitors of JMJD2A-Tudor Domain. AlphaScreen JMJD2A-Tudor / H3K4me3 peptide binding. Lysine-specific demethylase 4A (Homo sapiens), O75164. AID 504339, 2011. Potency, µM (titrated, usually from 114 µM), for the others: at the highest dose activity change, negative = inhibition, hits mostly inhibitors. actives 4.4% (n = 390,000); note: potency is the fitted concentration of half-maximal effect; % is set by controls: 0 for no effect and ±100 for the full control effect; nearly all actives have a fitted effect of over 50% in size
BAZ2B inh: qHTS Assay for Inhibitors of BAZ2B; AlphaScreen BAZ2B-H3K14Ac peptide displacement; actives 4.4% (n = 360,000); Potency, µM (highest dose often 114 µM), without a hit: top-dose activity change, negative = inhibition, most hits filed as inhibitors; note: potency is the fitted concentration of half-maximal effect; % is set by controls: 0 for no effect and ±100 for the full control effect; nearly all actives have a fitted effect of over 60% in size
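BAZ2B 50 nM plus b-H3(5-23)K14Ac 50 nM, PBS pH 7.4/0.01% Tween-20, 30 min RT; compound added (max 110 uM), 30 min RT; streptavidin donor/Ni-chelate acceptor beads 10 ug/mL final, 20 min dark; AlphaScreen read.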
G9a inh: qHTS Assay for Inhibitors of Histone Lysine Methyltransferase G9a. Histone-lysine N-methyltransferase EHMT2 (Homo sapiens), Q96KQ7. G9a H3K9 monomethylation, AlphaScreen, 2 h. Potency, µM (titrated, usually from 102 µM), for the others: at the top dose activity, negative = inhibition, actives largely listed as inhibitors. actives 8.8% (n = 350,000). AID 504332, 2011; note: potency is the fitted concentration of half-maximal effect; % is set by controls: 0 for no effect and ±100 for the full control effect; nearly all actives have a fitted effect of over 75% in size
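AlphaScreen detection with an anti-monomethyl H3K9 antibody quantified product after a 2 h room-temperature reaction containing 500 nM biotinylated H3K9 peptide, 20 µM SAM and 20 nM enzyme, which had been preincubated 15 min with compound.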
HP1b binding inh: HTS for Inhibitors of HP1-beta Chromodomain Interactions with Methylated Histone Tails; AlphaScreen HP1-beta / biotin-H3K9me3 peptide binding; Potency, µM (titrated, usually from 114 µM), for inactives: at the highest dose activity change, negative = inhibition, hits mostly inhibitors; actives 0.56% (n = 390,000); note: potency is the fitted concentration of half-maximal effect; nearly all actives have a fitted effect of over 70% in size
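AlphaScreen: HP1-beta (50 nM) preformed 30 min with biotin-H3(1-18)K9me3 peptide (50 nM) in PBS pH 7.4, 0.01% Tween-20. Compound added for 30 min at RT, then streptavidin donor/nickel chelate acceptor beads (10 ug/mL) for 30 min.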
PI5P4Ka inh: qHTS for Inhibitors of phosphatidylinositol 5-phosphate 4-kinase (PI5P4K). Phosphatidylinositol 5-phosphate 4-kinase type-2 alpha (Homo sapiens), P48426. PI5P4Kalpha enzyme, ADP-Glo luminescence, 60 min; hits give low values. max response, %. actives 1.2% (n = 330,000). AID 652105, 2013; active = max response of -50% or lower; inconclusive = between -30% and -50%; inactive = -30% or higher; note: value at the top dose of about 77 µM; % is set by controls: 0 for no effect and ±100 for the full control effect
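ADP-Glo luminescence end-point read after a 60 min room-temperature kinase reaction of PI5P4Kalpha plus substrate, initiated with ATP at 5 microM final. Buffer: 0.038 M HEPES pH 7.4, EGTA, 0.1% CHAPS, 5% DMSO.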
PLK1 PBD block: qHTS for Inhibitors of PLK1-PDB (polo-like kinase 1 - polo-box domain): Primary Screen. actives 2.8% (n = 360,000). Plk1 PBD binding of FITC phosphopeptide, fluorescence polarization. Potency, µM, for inactives: max response, negative = inhibition, actives largely listed as inhibitors. Serine/threonine-protein kinase PLK1 (Homo sapiens), P53350; note: potency is the fitted concentration of half-maximal effect; series mostly up to about 57 µM; % is set by controls: 0 for no effect and ±100 for the full control effect; nearly all actives have a fitted effect of over 65% in size
Starred values were filed as active, the others as inactive; ? = inconclusive; · = no result given; [ ] = dose if it differs, or a comment. Unless noted, calls come from the whole dose curve; as a rule, active = well fitted curve in the direction sought with a large enough effect; inconclusive = small, poorly fitted or top-dose-only effect, or another doubt; inactive = no such curve, though single readings can be large; an effect the other way counts as inactive or inconclusive.

SMILES | JMJD2A Tudor inh | BAZ2B inh | G9a inh | HP1b binding inh | PI5P4Ka inh | PLK1 PBD block
Cc1nc(CSc2nsc(/C=C/N(C)C)c2C#N)cs1 | ? | 40µM* | 20µM* | ? | ? | -9%
Cc1nc(C)c(-c2csc(Nc3ccc(F)cc3)n2)s1 | ? | ? | 20µM* | ? | 10 | -20%
CC1=C(C)/C(=N\OC(=O)/C=C/c2ccccc2)C=CC1=O | 18µM* | -6% | 1% | ? | ? | 3µM*
O=C(Oc1ccc(F)cc1)c1ccc2c(=O)n3c(nc2c1)CCC3 | -12% | -1% | 50µM* | 19% | -29 | -4%
CC(C)c1ccc(OCC(=O)NCCO)cc1 | ? | 1% | 13%[59 µM] | ? | 1 | 27µM*
O=C(CSc1ncnc2nc[nH]c12)c1ccccc1 | -33% | ? | ? | 27% | -5 | -12%
O=C(O)CCc1ccc(-c2ccccc2)n1CC(=O)Nc1ccccc1C(F)(F)F | -9% | -22% | -30%[59 µM] | 35% | · | ·
Cc1cc(=O)[nH]c(N/N=C/c2ccc(C)o2)n1 | 56µM* | -4% | ? | 22% | -3 | 6%
COc1cc(/C=C(/C#N)C(=O)NC(C)c2ccccc2)cc(OC)c1O (stereo not given) | -24% | ? | 14µM* | -16% | -2 | 34%
CCOc1ccc(C(=O)Nc2ncn[nH]2)cc1 | -18% | 50µM* | -7% | 32% | -2 | -9%
C=CCn1c(SCc2cc(=O)n3cc(C)ccc3n2)nnc1-c1ccc(F)cc1 | 3% | 4% | -17%[59 µM] | 26% | 14 | 0%
Cc1ccc(-n2nnc(-c3nccs3)n2)cc1 | -3% | 6% | 2%[59 µM] | 56% | -11 | 4%
O=C(NCC1CC1)c1ccc2nc(-c3ccoc3)c(-c3ccoc3)nc2c1 | -28%[57.1 µM] | · | · | 10%[57 µM] | · | ·
O=C(COc1ccc2c(c1)CCC2)N1CCc2ccccc21 | 40µM* | 1% | -3%[59 µM] | ? | ? | 3.8µM*
Cc1ccc(CCN2CC(C(=O)NC3CCCCC3)CC2=O)cc1 (stereo not given) | -22% | -11% | 15%[59 µM] | 11% | 2 | -7%
COc1ccc(CCNC2=C(Cl)C(=O)N(CCc3ccccc3)C2=O)cc1OC | 3% | 28% | 49%[59 µM] | 98% | 5 | -16%
CN1/C(=C\C(=O)Nc2ccc(F)cc2)C(C)(C)c2ccccc21 | -27% | ? | 45µM* | 2% | 14 | 0%
O=C(O)CCc1ccc(-c2ccc(Cl)cc2)n1CC(=O)O | ? | -32% | 45µM* | 25% | · | -22%
COc1cccc(Cn2c(=O)cnc3cnc(OC)nc32)c1 | · | · | 9%[0.501 µM] | · | · | ·
O=C1c2ccccc2NC(c2cccc(O)c2)N1O (stereo not given) | 4% | -16% | 45µM* | 49% | -8 | 0%
CN(C)c1nc(-c2cn(CCC#N)c3ccccc23)cs1 | 50µM* | ? | 28µM* | -15% | 0 | 27µM*
OCCN1CCN(CCOc2ccccc2-c2ccccc2)CC1 | -18% | 13% | 0%[59 µM] | 6% | -3 | -7%
[O-]C1=N/[N+](=C/c2ccccc2)CC1 | -10% | -26% | 14µM* | 39% | -6 | -10%
CCOC(=O)C1CCN(S(=O)(=O)c2ccc(OC)c(OC)c2)CC1 | -12% | -1% | -1%[59 µM] | 16% | · | 1%
COc1cccc(NC(=O)CSc2nc(-c3ccccc3Cl)nc3c2Cc2c(CO)cnc(C)c2O3)c1 | 5% | -2% | -5%[59 µM] | 35% | · | ·
SMILES | JMJD2A Tudor inh | BAZ2B inh | G9a inh | HP1b binding inh | PI5P4Ka inh | PLK1 PBD block
Cc1[nH]c2ccccc2c1Cc1nnc(SCc2ccccc2)o1 | ? | ? | 71µM* | -3% | 2 | 4%
COc1ccc(/C=C/C(=O)OC(C)CN2CCCCC2)cc1 (stereo not given) | -14% | -27% | 20µM* | 25% | -1 | 0%
Cc1ccc(C(NC(=O)N2CCCC2)C(Cl)Cl)cc1F (stereo not given) | -12% | -6% | 35µM* | 34% | 1 | -8%
Cc1cccc(C(=O)N/N=C/c2ccoc2)c1 | -26% | 50µM* | 6% | 17% | ? | -11%
O=C(NCCSc1c(-c2ccc(Br)cc2)[nH]c2ccccc12)c1ccc(S(=O)(=O)N2CCOCC2)cc1 | -14% | -4% | -8%[59 µM] | 32% | · | ·
CC1=C(C(=O)Nc2ccccc2Br)C2(CCC(C)CC2)OC1=O (stereo not given) | -7% | -2% | -21%[59 µM] | 17% | · | ·
C=CCSC1=C(C#N)C(c2ccc(C(C)C)cc2)CC(=O)N1 (stereo not given) | -29% | -4% | 45µM* | 0% | -4 | -19%
Cc1ccc2c(CC(=O)Nc3c(C(=O)c4ccc(F)cc4)oc4ccccc34)coc2c1C | -7% | 4% | 10%[59 µM] | 59% | · | ·
COc1ccc2nc(SCC(=O)c3c(N)n(C4CC4)c(=O)[nH]c3=O)[nH]c2c1 | -6% | 8% | 7.1µM* | 49% | 1 | -2%
CC(C)Nc1nc(C#N)nc(Nc2ccccc2)n1 | -16% | · | · | · | · | ·
COc1cc(S(=O)(=O)N2CCC(O)(c3cccc(C(F)(F)F)c3)CC2)ccc1-n1cnnn1 | -10% | -1% | 8%[59 µM] | 22% | · | -1%
O=S(=O)(c1ccc2oc(=S)[nH]c2c1)N1CCCCC1 | -18% | -1% | 45µM* | 14% | ? | -23%
COc1ccc(C)cc1NC(=O)CSc1ccc(-c2ccccn2)nn1 | 4.5µM* | 3.5µM* | 29% | 14% | 3 | -19%
O=C(c1ccc(Oc2ccc([N+](=O)[O-])cc2)cc1)N1CCCCCC1 | -17% | -33% | 5% | 26% | 0 | -3%
Cc1nc2c(=O)[nH]c(=S)n(C)c2nc1C | 50µM* | -28% | 7.1µM* | -71% | ? | 3µM*
CCCCCCCCCCCCCCCC[N+](C)(C)CCl | -4% | · | · | 31% | -53* | -29%
O=[N+]([O-])c1cccc(C=Nc2cc3c(cc2Br)OCCO3)c1 | ? | ? | 50µM* | -38% | 9 | -28%
Cc1cccc(-c2nnc(SCC#N)n2C)c1 | -10% | 2% | · | 63% | -5 | 27µM*
CCOc1ccc(NC(=O)NNC(=O)c2ccc(CC)s2)cc1 | -34% | -32% | · | 28% | 5 | -17%
